Experimental data from the supplement of paper PMC3334620.
Whole data set: some 33,000 sequences, median “E-score (-0.5 to 0.5)” near -0.056, cut for the highest 2% near 0.38. The sample holds the highest values, similar sequences and a random draw of the others, so the mix is not that of the screen.

Target: Stb4 (UniProt P50104)
Assay: PBM E-score (8-mer binding enrichment) (E-score (-0.5 to 0.5)); higher = stronger / more preferred TF binding
Details: protein concentration: 200 nM; construct: GST-DNA-binding domain
Procedure, shortened: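 Yeast transcription factors, full-length or as DNA-binding domains, were expressed with a GST tag using PURExpress in vitro transcription/translation. At about 100-200 nM they were applied to universal all-10-mer Agilent arrays, double-stranded by primer extension on fresh or once-stripped slides. Fluorescent anti-GST detected bound protein, and masliner normalised the scans. E-scores for ungapped eight-base words, pooled with reverse complements, came from the Universal PBM Analysis Suite.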

Sequence of UniProt P50104 (P50104 whole entry): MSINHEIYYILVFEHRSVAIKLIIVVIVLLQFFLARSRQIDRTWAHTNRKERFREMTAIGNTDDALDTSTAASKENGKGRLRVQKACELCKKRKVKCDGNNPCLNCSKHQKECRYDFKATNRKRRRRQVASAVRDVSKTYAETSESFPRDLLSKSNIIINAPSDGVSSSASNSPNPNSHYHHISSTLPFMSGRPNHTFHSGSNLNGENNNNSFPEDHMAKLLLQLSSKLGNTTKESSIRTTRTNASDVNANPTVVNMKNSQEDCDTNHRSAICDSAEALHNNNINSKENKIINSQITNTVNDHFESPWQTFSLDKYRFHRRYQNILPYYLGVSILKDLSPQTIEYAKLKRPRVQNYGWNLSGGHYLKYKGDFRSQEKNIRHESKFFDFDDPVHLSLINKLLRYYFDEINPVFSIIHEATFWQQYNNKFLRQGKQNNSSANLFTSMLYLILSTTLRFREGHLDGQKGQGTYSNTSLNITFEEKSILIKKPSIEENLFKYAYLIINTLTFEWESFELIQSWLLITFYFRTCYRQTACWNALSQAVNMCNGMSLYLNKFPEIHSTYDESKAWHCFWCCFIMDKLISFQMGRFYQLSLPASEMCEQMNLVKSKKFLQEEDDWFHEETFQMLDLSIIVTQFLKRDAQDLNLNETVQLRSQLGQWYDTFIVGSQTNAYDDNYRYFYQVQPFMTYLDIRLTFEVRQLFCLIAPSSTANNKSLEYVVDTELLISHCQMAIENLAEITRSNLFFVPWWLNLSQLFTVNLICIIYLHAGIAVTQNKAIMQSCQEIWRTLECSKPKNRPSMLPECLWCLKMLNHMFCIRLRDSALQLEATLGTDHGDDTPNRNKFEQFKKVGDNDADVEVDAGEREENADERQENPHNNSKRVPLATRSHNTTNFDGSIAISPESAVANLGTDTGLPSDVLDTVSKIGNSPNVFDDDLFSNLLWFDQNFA

Sequence | PBM E-score
CCACCGCG | -0.00158
GAGCAGGC | -0.135
CCTACAAG | -0.104
ATTTGAGG | -0.0518
GTTCCGCA | 0.293
AACTCGGG | 0.383
CCCCCGAG | 0.352
CCCGAACC | 0.414
CCTGGCGA | -0.204
CAGCTCGC | -0.13
GACCCATC | 0.0784
ACATCACC | 0.0212
AGGTTCCA | 0.0324
ACTCGGCA | 0.428
AACGAATG | -0.142
CCGGAATA | 0.347
CGGATCGC | 0.361
ACGCCGAA | 0.317
ACCGGATG | 0.385
AATCCGGA | 0.363
CCGAGACC | 0.431
GCGGAAGA | 0.317
ACGCTGAG | -0.29
CGAACGGA | 0.327
CAGGTGGA | -0.236

Sequence | PBM E-score
AGGTTCGA | -0.0841
AAGTTCCG | 0.434
GTCCGGAC | 0.283
CGGTGGCC | 0.114
TACGGATA | 0.385
CACCTCGA | -0.0678
ACGGAAAA | 0.325
CCCGGAAA | 0.39
CGGAGCCG | 0.352
GTGCGGAA | 0.289
AACGACGT | -0.166
CTACTGCA | -0.329
TGGGATAA | -0.182
GTTCGGAA | 0.474
AGCATACT | -0.166
CATTCGTC | -0.0104
CATCCGCA | 0.314
ATCTATTA | 0.0372
ACTCTGAC | -0.0524
AGTTTAGG | -0.238
GCCCGAAC | 0.262
ACCAGCCG | 0.256
ATCGGTTA | 0.368
TCAGATAA | -0.0704
CCGATATC | 0.297

Sequence | PBM E-score
AACCGAGT | 0.305
AATTTCCG | 0.425
AGCTTCCG | 0.423
ACGGAAAC | 0.375
GGGAACTA | 0.183
AACCCTCA | -0.148
TGGAACCA | 0.0635
AACGGAAG | 0.284
ACCAATCT | 0.0037
GGGGAAGA | -0.186
ATATCCTA | -0.0944
TGAGAGCA | -0.178
CCCGGATC | 0.385
GAACCGGC | 0.262
CCTTCGAA | -0.117
AATTCCGC | 0.246
AACACCCC | 0.0426
GTCGAGGA | -0.239
CGCCCGAG | 0.328
GATCCGTA | 0.351
ATTAACCG | 0.413
TTGATCAA | -0.205
GAGCACTC | 0.09
CCGGTCAC | 0.108
GGTTCGCA | 0.0434

Sequence | PBM E-score
GCGAGATA | 0.026
CGGATCAC | 0.397
CACACTAA | -0.194
GGGATACC | 0.184
GGCGGAAC | 0.356
CGTCCCGA | 0.402
ATCTGACA | -0.0757
CGGAAGAA | 0.406
GGTAGACC | 0.143
ATCCGGAA | 0.436
CCCGACGA | 0.34
TCGGGTAA | 0.464
AACTTCCT | -0.0245
GACAAAAC | -0.0388
GCAAAAAC | -0.0252
ACGTTCCG | 0.398
GCTTCGGA | 0.439
AACCAAGA | -0.0962
CTAGTCCA | -0.153
AGGGGAGA | -0.0188
AGGCTCCC | -0.0221
CCCGAGTC | 0.395
CAGCTCGA | -0.144
AGATCTAG | -0.255
AATCCCGC | 0.225

Sequence | PBM E-score
CCTGCCGA | 0.359
GCGATTGA | -0.113
GTGTCGGA | 0.395
CCGAGGAC | 0.371
AAAGCCCT | -0.106
AGGATGTA | -0.177
CACCTACG | 0.0326
GATCCCGC | 0.225
TAATCGGA | 0.324
CTCGGGCC | 0.343
CGGTCGGA | 0.388
TCGCCGAA | 0.32
CCCGAGAG | 0.385
AATCGGGC | 0.159
GTGTGAAC | 0.0138
GCGAGAAA | -0.00939
AATCGGGT | 0.325
GCGGCAAA | 0.182
CCGCGGAA | 0.352
AAGTGCGG | 0.226
GCCGGAAA | 0.401
AGACCTTG | -0.312
GTACCCAA | -0.0334
AGTAAAAC | -0.181
ACATCAAA | -0.0159

Sequence | PBM E-score
ATTTCCAA | 0.0026
CCGAGGAG | 0.393
AGTATCCA | 0.0731
ACCATAGC | -0.123
GATCTTGC | 0.0905
GCGCCGAC | 0.195
TACACTGA | -0.0306
CGAGTTGC | 0.0987
CCTCTCCA | -0.309
CAGGAACG | -0.144
ACAATCTG | -0.064
AACTCCGG | 0.352
ACATATCT | -0.0348
GGGATGTA | 0.109
ATCCGATG | 0.437
ATACCGAG | 0.377
CCACAGAA | -0.0915
TTCAGAAA | -0.23
AAGCCATG | -0.117
ATCGGGCA | 0.125
CTATCCCC | -0.0734
CCGATACG | 0.307
GGGAAGTA | 0.184
TCACATCA | -0.0958
CCACGGCG | -0.0429

Sequence | PBM E-score
GCCGAGCC | 0.463
ACTGCATA | -0.135
AACCCGGA | 0.375
AGAATTGA | -0.194
CCGGATCG | 0.413
CTCCGGAA | 0.391
AATGCAGC | -0.19
AGCTCGCC | -0.0787
CTGGTGGC | -0.167
AGGAAAGC | -0.0848
AAAACCCA | -0.0723
CCAACTTA | -0.00182
GATCGGAC | 0.392
ACACTGCG | 0.00398
AACCGAAG | 0.362
ATGGCAGC | -0.171
CACAACGA | 0.0887
GCTTCGCA | -0.173
AATAGTCT | -0.236
GCGGATGA | 0.304
ACCGGTTC | 0.216
GAGCCGCA | 0.0237
TCCCGAAA | 0.432
CCTCGGTA | 0.38
AACCGACA | 0.286

Sequence | PBM E-score
GTGATGGA | -0.00596
ATTCGGGC | 0.301
GGAGGAAC | -0.0445
ACTACTTG | -0.195
GTGCCGAA | 0.441
GCGCCGCA | 0.0423
CCCAGAGC | -0.299
CAGAGGCG | -0.0504
AATCGGAC | 0.133
ACGGCCAG | -0.124
ACCCAGCG | -0.0996
AATGCCGG | 0.313
GCCGAACA | 0.393
TACGAAAA | -0.0536
AACCGCGG | 0.291
ATCCGAAT | 0.48
AATCTCGT | -0.0273
CTAGCCAA | -0.0164
CGAACGAG | 0.0473
ACGAAGTC | -0.264
AGCCCCTA | -0.139
CGGATCGA | 0.404
GACCCGAC | 0.384
GCTCGGGA | 0.464
CACGAACA | -0.0987

Sequence | PBM E-score
CAATTTAA | -0.105
GTCGAAAA | -0.122
AGTCTCGA | -0.0187
ATCCCGAA | 0.432
AGTAAGCG | -0.0174
GATAGCGA | -0.0238
ACGTCCCT | -0.32
CCTGGCAC | -0.00805
GTGTCGTA | -0.0741
ATCCGGGG | 0.398
AGCACAAC | 0.0479
CTCCGGAG | 0.304
ACGAATCG | 0.0102
ATGCCGAG | 0.423
CCTCGGCC | 0.313
ACGAGCTC | 0.0375
AATCGGAG | 0.277
ACGAGCCA | -0.307
CTCGGGTC | 0.434
